Results taken from PubChem BioAssay AID540277 (National Center for Advancing Translational Sciences (NCATS), 2011).
The whole screen tested about 320,000 compounds, of which about 55 (0.02%) were called active. About 3% were inconclusive and are not listed. This excerpt belongs to a sample that is enriched for actives. A number with no mark means an inactive call. Rule as the data show it: active = potentiation above about 80%; inconclusive = between about 30% and that limit; inactive = weaker than that.

molecular target: Transient receptor potential cation channel subfamily V member 1 (Homo sapiens) (UniProt Q8NER1); experiment: HTS Assay for Compounds that Act as Potentiators of the Vanilloid Receptor 1; conditions: TRPV1-expressing cells, Fluo-8 calcium influx, capsaicin EC20 potentiation; at 8.33 µM; hits give high values; also: 0% is about no effect
Source text: The transient receptor potential ion channel, family V, number 1, (TRPV1) is one of the most important molecular transducers of painful stimuli and a potential target for analgesic drug development. Although recent clinical trials with orthosteric antagonists have not produced a successful drug because of a hyperthermia side effect and their tendency to block thermal noxious pain, this ion channel is undeniably well placed in the pain pathway, and the idea of blocking pain signals before they enter the CNS is an excellent concept and of proven efficacy when TRPV1 agonists are used. We propose a new approach involving allosteric modulation to impose an activity-dependent constraint within the context of inflammation and tissue damage that would alter the responsiveness of the channel in a way that an orthosteric vanilloid antagonist cannot achieve. We believe that the allosteric modulator approach has not been explored for this target. The main goal of this proposal is to identify additional, new, potent allosteric modulators of TRPV1 that can be used to investigate TRPV1 function. Our recent report provides evidence of proof of concept, but the compounds are just at the edge of utility in terms of potency. […] The question of whether they can be used as analgesic agents is complex, but if suitable compounds are identified then testing for analgesic properties will be conducted. NIH Chemical Genomics Center [NCGC] NIH Molecular Libraries Probe Centers Network [MLPCN] MLPCN Grant: MH089480-1A1 Assay Submitter (PI): Michael Iadarola, National Institute of Dental and Cranofacial Research
Upon TRPV1 activation in TRPV1 cells, the channel opens and extracellular cations flow through the channel into the cytosol. A calcium binding dye (Fluo-8) becomes fluorescent when bound to calcium. This dye is pre-loaded into cells and is used as a marker for calcium influx. The amount of accumulated calcium is precisely quantified using the FDSS kinetic reader and the calcium dye. For the HTS assay, freshly prepared cells are plated at a density of 2000/well in 3 ul medium in 1536-well plates and cultured overnight at 35.5C. Cells will be loaded with 1 ul of the homogeneous calcium dye (ABD Bioquest) at room temperature for 40 to 90 minutes. Plates will be loaded into the FDSS kinetic reader and a 1 sec / cycle for 10 second baseline signal will be measured. Compound library will then be added with a pintool at 23 nl and measured kinetically for 3 minutes. This portion of the read is considered the agonist portion of the screen. Following the 3 minutes of incubation, an on board pipettor will deliver 1 ul of capsaicin for a final concentration equal to the EC20. Signal will be measured kinetically for an additional 2 minutes. This portion of the read is considered the allosteric enhancer portion of the screen. The FDSS reader has a standard filter set capable of measuring calcium bound Fluo-8 (ex=480 and em=520 nm).

Sequence of Transient receptor potential cation channel subfamily V member 1 (Homo sapiens) (Q8NER1 whole entry, looked up): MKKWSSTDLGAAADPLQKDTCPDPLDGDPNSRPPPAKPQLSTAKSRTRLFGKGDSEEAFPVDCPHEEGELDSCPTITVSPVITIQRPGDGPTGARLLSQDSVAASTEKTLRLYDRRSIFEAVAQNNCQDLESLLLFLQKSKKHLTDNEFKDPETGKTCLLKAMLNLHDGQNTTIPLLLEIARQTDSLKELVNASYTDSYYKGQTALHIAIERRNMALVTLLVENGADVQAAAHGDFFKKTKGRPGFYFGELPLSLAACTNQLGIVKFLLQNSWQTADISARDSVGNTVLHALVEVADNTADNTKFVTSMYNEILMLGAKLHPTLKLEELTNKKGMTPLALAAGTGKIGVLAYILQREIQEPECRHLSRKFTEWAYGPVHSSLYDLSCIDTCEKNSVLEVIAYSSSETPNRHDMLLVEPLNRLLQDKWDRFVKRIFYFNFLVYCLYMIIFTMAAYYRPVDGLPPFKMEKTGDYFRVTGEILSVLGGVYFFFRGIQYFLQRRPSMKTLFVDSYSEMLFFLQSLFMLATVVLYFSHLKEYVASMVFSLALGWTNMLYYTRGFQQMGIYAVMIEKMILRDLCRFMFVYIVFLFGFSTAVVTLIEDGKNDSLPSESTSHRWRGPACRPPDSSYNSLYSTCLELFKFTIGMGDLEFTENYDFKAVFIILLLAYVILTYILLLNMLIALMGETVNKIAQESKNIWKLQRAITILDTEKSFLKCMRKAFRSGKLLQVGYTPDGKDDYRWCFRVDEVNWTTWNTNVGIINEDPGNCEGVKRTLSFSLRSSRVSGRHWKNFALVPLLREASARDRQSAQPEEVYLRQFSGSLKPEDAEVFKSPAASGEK

Structure (SMILES)	potentiation
CC1CCCN(C(=O)c2cc(-c3ccco3)nc3ccccc23)C1 (stereo unspecified)	27.4%
CCCCn1c(SCC(=O)N2CCCC2=O)nc2cc(S(N)(=O)=O)ccc21	-9.34%
O=C(OCC(=O)N1CCc2ccccc21)C1CCCN1S(=O)(=O)c1ccc(Cl)cc1 (stereo unspecified)	-3.33%
COc1ccccc1-n1nnnc1SCC(=O)NC(=O)Cc1ccccc1	2.96%
Cc1ccc(C(=O)Nc2ccn(C)n2)cc1	6.57%
O=C(O[C@@H]1[C@H](Cc2ccccc2)NS(=O)(=O)[C@H]2C[C@@H]3C=C[C@]12O3)c1ccccc1Br	3.92%
CN(Cc1cccs1)C(=O)CN1C(=O)c2ccccc2S1(=O)=O	-1.15%
Cc1ccc(/C=C/C(=O)OCC(=O)Nc2cccnc2Cl)cc1	-11.8%
CC(=O)NCC(=O)N(Cc1ccco1)C1(C(=O)NC2CCCC2)CCCCC1	85.2% (active)
O=S(=O)(c1cccs1)N1CCN(CCOc2ccccc2)CC1	-11.9%
Cc1ccc(C(=O)CN2C(=O)NC3(CCOc4ccccc43)C2=O)s1 (stereo unspecified)	-10.3%
CCOc1ncccc1C(=O)OCC(=O)c1c[nH]c2ccccc12	3.1%
COc1ccc(S(=O)(=O)N2CCOCC2)cc1NC(=O)c1ccc(OCC(C)C)c(OC)c1	-5.7%
CN(C)C(CNC(=O)c1ccc(OCc2cn3ccccc3n2)cc1)c1ccco1 (stereo unspecified)	-3.83%
Cc1ccc(NC(=O)Cn2c(C)csc2=O)cc1	15%
CCC1(C)NC(=O)N(CC(=O)N2CCN(c3cccc(Cl)c3)CC2)C1=O (stereo unspecified)	-16.1%
O=C(COC(=O)CNC(=O)C1CCCCC1)Nc1cccc(F)c1	-7.91%
COc1cc(OC)c(C(=S)N2CCCC2)cc1OC	-20.3%
O=C(COC(=O)c1ccccc1Cl)NC1CCCCCCC1	-4.06%
O=C(c1ccc(=O)[nH]c1)N(Cc1ccco1)C1(C(=O)NC2CCCCC2)CCCCC1	6.34%
CC(=O)N(CC1CCCO1)C1(C(=O)NC2CCCC2)CCCCC1 (stereo unspecified)	-6.84%
CCOc1cccc2cc(C(=O)OCC(=O)Nc3c(C)cccc3CC)c(=O)oc12	-5.16%
COC(=O)C(C)NC(=O)COc1ccc2ccccc2c1 (stereo unspecified)	3.51%

Structure (SMILES)	potentiation
O=C(Nc1ccccn1)C1CCN(S(=O)(=O)c2ccc3c(c2)OCCO3)CC1	1.92%
Cc1cc(NC(=O)COc2ccccc2C#N)no1	13.6%
O=C(Nc1cccc2cccnc12)C(F)(F)F	13.4%
CC(C)N(Cc1nnc(-c2ccccc2Br)o1)C(=O)c1cc(Cl)nc2ccccc12	-18.4%
Cc1n[nH]c(=O)c2c(NC(=O)CSc3cc(Cl)ccc3Cl)oc(C)c12	13.8%
COc1ccc(C(=O)OCC(=O)c2cc(C)n(CC3CCCO3)c2C)cc1[N+](=O)[O-] (stereo unspecified)	9.08%
CC1CCN(C(=O)COC(=O)c2cc(=O)[nH]c3ccccc23)CC1	-1.92%
c1ccc2cc(CCCc3cc4ccccc4cn3)ncc2c1	-8.54%
O=S(=O)(Nc1cc(Cl)ccc1N1CCOCC1)c1ccccc1Cl	28.9%
COCCn1c(C)cc(C(=O)CSc2nnc(C3CC3)n2C2CC2)c1C	-2.92%
CCN(c1ccccc1)S(=O)(=O)c1cccc(C(=O)NCc2ccccc2CN2CCOCC2)c1	-5.32%
COc1ccc(NC(=O)CN(C)C(=O)c2cc(C3CC3)nn2-c2ccccc2)cc1	14.7%
Cn1c(N)c(C(=O)COC(=O)/C=C/c2cccc(C(F)(F)F)c2)c(=O)n(C)c1=O	-32.4%
Cc1ccc(NC(=O)Cc2nc(COC(=O)C(C)NS(=O)(=O)c3ccc(C)cc3)cs2)cc1 (stereo unspecified)	1.83%
Cc1cc(C(=O)Nc2nnc(C3CC3)s2)c(C)s1	9.37%
COc1ccc(OC)c(/C=C/C(=O)c2ccc3c(c2)OCO3)c1	-3.4%
CCOc1ccc(S(=O)(=O)N2CCCCC2)cc1NC(=O)CN1CCCC1c1cccs1 (stereo unspecified)	-19.8%
CCC(C(=O)N1CCN(S(=O)(=O)c2sc(C(=O)O)c(C)c2C(=O)O)CC1)c1ccccc1 (stereo unspecified)	-6.07%
CCOc1cc(/C=C(/C#N)c2ccc(Cl)cc2)cc(Cl)c1OCC(=O)O	12.2%
O=C(Nc1ccc2c(c1)OCCO2)C1CCCC1	-1.56%
O=C(O)CSc1ccc(S(=O)(=O)N2CCCC2)cn1	5.08%
COc1ccc(CN2CCc3nc(Nc4ccccc4)ncc3C2)c(OC)c1OC	1.32%
CN(C)S(=O)(=O)c1ccc(C(=O)NCC2(N3CCOCC3)CCCCC2)cc1	-44.6%
